# Values joined by “and” are separate entries in the source; they are usually repeats but may differ in a detail not shown here. Identical values can stand only once. Inconclusive results are not listed. Where a structure was tested more than once in an assay, its records may differ in their call. Active and inactive are the calls of the source. Rule for the calls, unless noted: active = hit-call score of the fitted dose curve at least 0.9, where 1 is the maximum; inactive = score below 0.9.
# Tests used:
# [1] = BSK_4H_Eotaxin3: BioMAP Diversity Plus: 4H Assay for Eotaxin 3 Biomarker Activity (AID 2283000); details: primary human endothelial cells (HUVEC); actives raise or lower the signal;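 for outcome: CCL26 protein level quantified by ELISA in parallel with SRB cytotoxicity check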
# Method in brief: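 Human umbilical vein endothelial cells (BSK_4H system) dosed with test chemical; Eotaxin-3 (CCL26) measured by ELISA 24 h after dosing. Bidirectional curve fitting relative to DMSO negative control as baseline.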
# [2] = target: human Peroxisome Proliferator-activated Receptor alpha (PPARa), PPARA (gene 5465) (UniProt Q07869); assay: ATG_PPARa_TRANS: Attagene TRANS-FACTORIAL HepG2 Assay for human Peroxisome Proliferator-activated Receptor alpha (PPARa) (AID 2283001; active = hit-call score of the fitted dose curve at least 0.9, where 1 is the maximum;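 for AC50: potency for gain of reporter signal over DMSO so agonist or activator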)
# human Peroxisome Proliferator-activated Receptor alpha (PPARa), PPARA (gene 5465), sequence (Q07869 whole entry, looked up, the tested form may be a part): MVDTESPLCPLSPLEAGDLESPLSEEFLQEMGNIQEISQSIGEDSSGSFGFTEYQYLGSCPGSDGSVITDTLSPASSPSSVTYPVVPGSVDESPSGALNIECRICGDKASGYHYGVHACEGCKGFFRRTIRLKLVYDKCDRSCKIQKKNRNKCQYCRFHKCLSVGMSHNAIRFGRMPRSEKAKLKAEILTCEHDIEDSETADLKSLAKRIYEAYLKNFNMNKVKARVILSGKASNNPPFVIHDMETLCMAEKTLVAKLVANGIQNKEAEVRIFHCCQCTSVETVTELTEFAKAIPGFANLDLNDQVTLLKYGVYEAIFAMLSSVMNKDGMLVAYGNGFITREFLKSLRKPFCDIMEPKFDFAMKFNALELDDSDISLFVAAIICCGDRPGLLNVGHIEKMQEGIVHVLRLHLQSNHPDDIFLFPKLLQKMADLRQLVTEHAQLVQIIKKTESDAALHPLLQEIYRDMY
# Method in brief: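 HepG2 cells transiently transfected with multiplexed GAL4-UAS reporter units and chimeric NR-Gal4 constructs were dosed for 24 h. Reporter mRNA was measured by RT-PCR with fluorescent labelling and capillary electrophoresis; gain of signal fitted against DMSO.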
# [3] = target: human Peroxisome Proliferator-activated Receptor delta (PPARd), PPARD (gene 5467) (UniProt Q03181); assay: ATG_PPARd_TRANS: Attagene TRANS-FACTORIAL HepG2 Assay for human Peroxisome Proliferator-activated Receptor delta (PPARd) (AID 2283002; active = hit-call score of the fitted dose curve at least 0.9, where 1 is the maximum)
# human Peroxisome Proliferator-activated Receptor delta (PPARd), PPARD (gene 5467), sequence (Q03181 whole entry, looked up, the tested form may be a part): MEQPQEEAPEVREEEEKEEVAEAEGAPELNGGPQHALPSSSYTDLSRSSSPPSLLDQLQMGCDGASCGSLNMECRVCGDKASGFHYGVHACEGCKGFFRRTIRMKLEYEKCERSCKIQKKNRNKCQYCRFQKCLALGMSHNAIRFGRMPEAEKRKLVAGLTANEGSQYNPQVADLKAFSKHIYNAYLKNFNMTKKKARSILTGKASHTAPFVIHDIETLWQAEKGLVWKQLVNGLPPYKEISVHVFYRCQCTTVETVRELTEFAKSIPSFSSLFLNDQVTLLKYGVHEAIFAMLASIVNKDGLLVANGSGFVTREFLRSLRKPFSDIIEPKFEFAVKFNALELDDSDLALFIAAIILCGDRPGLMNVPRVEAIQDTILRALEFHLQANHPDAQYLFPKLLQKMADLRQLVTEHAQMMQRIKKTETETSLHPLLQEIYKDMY
# Method in brief: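 Multiplexed trans-activation format: HepG2 liver cells expressing exogenous NR-Gal4 chimeras and GAL4-UAS reporters were exposed for 24 h. Reporter mRNA was detected by RT-PCR with capillary electrophoresis fluorescence; activity fitted as gain of signal relative to DMSO.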
# [4] = read-out: Intercellular Adhesion Molecule 1 (ICAM1), ICAM1 (gene 3383); assay: BSK_3C_ICAM1: BioMAP Diversity Plus: 3C Assay for Intercellular Adhesion Molecule 1 (ICAM1) Biomarker Activity (AID 2283003); details: primary human endothelial cells (HUVEC); actives raise or lower the signal
# Method in brief: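 Primary human umbilical vein endothelial cells in the BioMAP 3C system were exposed to chemicals for 24 h, then ICAM-1 was quantified by ELISA. Activity was fitted bidirectionally against the DMSO negative control baseline.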
# [5] = target: Retinoic acid receptor alpha (Homo sapiens) (UniProt P10276); assay: ATG_RARa_TRANS: Attagene TRANS-FACTORIAL HepG2 Assay for human Retinoic Acid Receptor alpha (RARa) (AID 2283005; active = hit-call score of the fitted dose curve at least 0.9, where 1 is the maximum)
# Retinoic acid receptor alpha (Homo sapiens), sequence (P10276 whole entry, looked up, the tested form may be a part): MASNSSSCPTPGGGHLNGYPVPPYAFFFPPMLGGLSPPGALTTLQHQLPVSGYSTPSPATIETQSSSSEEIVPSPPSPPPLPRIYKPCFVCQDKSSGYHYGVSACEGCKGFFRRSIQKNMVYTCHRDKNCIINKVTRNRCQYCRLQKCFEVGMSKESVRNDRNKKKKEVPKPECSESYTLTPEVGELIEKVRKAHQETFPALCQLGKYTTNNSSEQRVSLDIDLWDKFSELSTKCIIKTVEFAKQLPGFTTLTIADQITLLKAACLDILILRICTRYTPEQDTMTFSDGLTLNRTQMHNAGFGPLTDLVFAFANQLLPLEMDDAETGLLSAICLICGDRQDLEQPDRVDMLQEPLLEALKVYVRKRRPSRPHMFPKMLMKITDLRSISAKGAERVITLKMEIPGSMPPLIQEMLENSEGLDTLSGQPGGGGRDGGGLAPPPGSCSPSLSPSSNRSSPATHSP
# Method in brief: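 HepG2 cells transiently transfected with multiple reporter units expressing chimeric RARα-GAL4 fusion, with GAL4-UAS-driven reporters. After 24 h compound exposure, reporter mRNA induction quantified by RT-PCR and capillary electrophoresis with fluorescent labeling; gain-of-signal fitted relative to DMSO control.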
# [6] = BSK_3C_Proliferation: Cell Proliferation Assessment in the BioMAP Diversity Plus: 3C Assay (AID 2283006); details: primary human endothelial cells (HUVEC);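 for AC50: potency may reflect either rise or fall in cell number versus DMSO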
# Method in brief: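 Human umbilical vein endothelial cells were grown sub-confluent and exposed to chemical for 48 h, then fixed with 10% TCA and stained with 0.1% sulforhodamine B; absorbance at 560 nm gave relative cell number, fitted bidirectionally against DMSO baseline.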
# [7] = target: Peroxisome proliferator-activated receptor gamma (Homo sapiens) (UniProt P37231); assay: ATG_PPARg_TRANS: Attagene TRANS-FACTORIAL HepG2 Assay for human Peroxisome Proliferator-activated Receptor-gamma (PPARg) (AID 2283007; active = hit-call score of the fitted dose curve at least 0.9, where 1 is the maximum)
# Peroxisome proliferator-activated receptor gamma (Homo sapiens), sequence (P37231 whole entry, looked up): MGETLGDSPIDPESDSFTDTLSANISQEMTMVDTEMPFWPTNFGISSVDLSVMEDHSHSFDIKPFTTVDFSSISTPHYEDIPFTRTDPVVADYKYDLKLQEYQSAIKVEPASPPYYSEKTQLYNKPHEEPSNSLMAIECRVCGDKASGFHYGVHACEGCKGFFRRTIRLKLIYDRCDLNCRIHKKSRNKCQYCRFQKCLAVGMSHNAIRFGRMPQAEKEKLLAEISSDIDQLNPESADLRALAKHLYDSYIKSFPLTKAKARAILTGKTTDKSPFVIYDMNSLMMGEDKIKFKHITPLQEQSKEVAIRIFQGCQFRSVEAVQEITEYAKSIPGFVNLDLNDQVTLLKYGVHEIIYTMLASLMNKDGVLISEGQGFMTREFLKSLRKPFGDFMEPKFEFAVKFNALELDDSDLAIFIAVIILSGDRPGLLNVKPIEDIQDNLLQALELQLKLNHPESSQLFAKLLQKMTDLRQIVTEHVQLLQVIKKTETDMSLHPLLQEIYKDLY
# Method in brief: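 Multiplexed reporter transcription units in HepG2, 24 h dosing, reporter transcripts quantified by fluorescent RT-PCR and capillary electrophoresis. Increase over DMSO scored.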
# [8] = target: human Retinoic Acid Receptor gamma (RARg), RARG (gene 5916) (UniProt P13631); assay: ATG_RARg_TRANS: Attagene TRANS-FACTORIAL HepG2 Assay for human Retinoic Acid Receptor gamma (RARg) (AID 2283009; active = hit-call score of the fitted dose curve at least 0.9, where 1 is the maximum)
# human Retinoic Acid Receptor gamma (RARg), RARG (gene 5916), sequence (P13631 whole entry, looked up, the tested form may be a part): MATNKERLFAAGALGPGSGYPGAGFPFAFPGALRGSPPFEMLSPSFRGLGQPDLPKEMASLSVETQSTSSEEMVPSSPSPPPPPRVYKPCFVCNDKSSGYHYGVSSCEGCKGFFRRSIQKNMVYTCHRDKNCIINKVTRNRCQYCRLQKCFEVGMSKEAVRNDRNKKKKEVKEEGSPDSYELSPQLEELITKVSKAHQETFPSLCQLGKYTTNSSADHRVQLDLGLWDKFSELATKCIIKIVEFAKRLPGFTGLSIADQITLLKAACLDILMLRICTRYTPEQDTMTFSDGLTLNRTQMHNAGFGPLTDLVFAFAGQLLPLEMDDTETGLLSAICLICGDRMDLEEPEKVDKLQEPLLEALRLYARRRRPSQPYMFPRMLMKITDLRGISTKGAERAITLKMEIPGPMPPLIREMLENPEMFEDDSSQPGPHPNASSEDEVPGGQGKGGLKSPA
# Method in brief: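 HepG2 cells transiently transfected with multiplexed reporter units expressing chimeric RARg-GAL4 and GAL4-UAS-driven reporters; 24 h compound exposure. Reporter mRNA quantified by RT-PCR with fluorescent labelling and capillary electrophoresis; gain-of-signal fitted relative to DMSO baseline.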
# [9] = target: human RAR-related Orphan Receptor beta (RORb), RORB (gene 6096) (UniProt Q92753); assay: ATG_RORb_TRANS: Attagene TRANS-FACTORIAL HepG2 Assay for human RAR-related Orphan Receptor beta (RORb) (AID 2283010; active = hit-call score of the fitted dose curve at least 0.9, where 1 is the maximum)
# human RAR-related Orphan Receptor beta (RORb), RORB (gene 6096), sequence (Q92753 whole entry, looked up, the tested form may be a part): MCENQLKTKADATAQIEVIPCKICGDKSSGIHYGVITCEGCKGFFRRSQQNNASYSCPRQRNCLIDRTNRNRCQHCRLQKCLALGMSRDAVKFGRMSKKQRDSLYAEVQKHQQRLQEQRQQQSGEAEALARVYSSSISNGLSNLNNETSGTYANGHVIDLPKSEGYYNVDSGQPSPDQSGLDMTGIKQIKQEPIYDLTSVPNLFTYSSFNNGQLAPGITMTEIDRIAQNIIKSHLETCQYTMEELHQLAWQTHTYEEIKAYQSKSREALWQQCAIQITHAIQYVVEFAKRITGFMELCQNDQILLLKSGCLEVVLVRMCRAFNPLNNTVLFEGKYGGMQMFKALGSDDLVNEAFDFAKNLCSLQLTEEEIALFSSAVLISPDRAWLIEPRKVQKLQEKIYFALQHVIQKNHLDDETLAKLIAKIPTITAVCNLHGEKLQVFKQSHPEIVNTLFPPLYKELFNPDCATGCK
# Method in brief: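 HepG2 cells were transiently transfected with multiplexed GAL4-UAS reporter units expressing chimeric nuclear receptor–GAL4 proteins, then dosed for 24 h. Reporter mRNA was quantified by RT-PCR with fluorescent labelling and capillary electrophoresis; gain of signal was fitted relative to DMSO.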
# [10] = target: Retinoic acid receptor RXR-alpha (Homo sapiens) (UniProt P19793); assay: ATG_RXRa_TRANS: Attagene TRANS-FACTORIAL HepG2 Assay for human Retinoid X Receptor alpha (RXRa) (AID 2283012; active = hit-call score of the fitted dose curve at least 0.9, where 1 is the maximum)
# Method in brief: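 HepG2 cells transiently transfected with multiplexed GAL4-UAS reporter units and chimeric NR-GAL4 fusions, dosed 24 h. Reporter mRNA measured by RT-PCR, FAM labelling, HpaI digestion and capillary electrophoresis; gain-of-signal fitted relative to DMSO baseline.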
# [11] = read-out: E-selectin (Homo sapiens) (UniProt P16581); assay: BSK_3C_Eselectin: BioMAP Diversity Plus: 3C Assay for Eselectin Biomarker Activity (AID 2283015); details: primary human endothelial cells (HUVEC); actives raise or lower the signal;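 note: cell surface E-selectin protein quantified by ELISA 24 h after dosing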
# Method in brief: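 E-selectin ELISA readout, fitted bidirectionally relative to DMSO, taken 24 h post-dosing in HUVEC cultures of the 3C system. Overt cytotoxicity tracked with sulforhodamine B staining of parallel wells.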
# [12] = read-out: Interleukin-1 alpha (IL1a), IL1A (gene 3552); assay: BSK_BE3C_IL1a: BioMAP Diversity Plus: BE3C Assay for Interleukin-1 alpha (IL1a) Biomarker Activity (AID 2283016); details: primary human bronchial epithelial cells; actives raise or lower the signal
# Method in brief: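 Human primary bronchial epithelial cells (BE3C system) were dosed with compound and IL-1a measured by ELISA 24 h later. Activity was fitted bidirectionally against DMSO baseline; cytotoxicity was tracked in parallel cultures by SRB total-protein staining.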
# [13] = read-out: Monocyte Chemoattractant Protein-1 (MCP1), CCL2 (gene 6347); assay: BSK_3C_MCP1: BioMAP Diversity Plus: 3C Assay for Monocyte Chemoattractant Protein-1 (MCP1) Biomarker Activity (AID 2283017); details: primary human endothelial cells (HUVEC); actives raise or lower the signal
# Method in brief: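 MCP-1 was measured by ELISA 24 h after dosing in primary HUVEC 3C cultures and fitted in both directions relative to DMSO; cytotoxicity was checked by SRB total-protein staining in parallel wells.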
# [14] = read-out: Monocyte Chemoattractant Protein-1 (MCP1), CCL2 (gene 6347); assay: BSK_4H_MCP1: BioMAP Diversity Plus: 4H Assay for Monocyte Chemoattractant Protein-1 (MCP1) Biomarker Activity (AID 2283018); details: primary human endothelial cells (HUVEC); actives raise or lower the signal
# Method in brief: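 Human umbilical vein endothelial cells (4H system) dosed with chemical; MCP-1 measured by ELISA 24 h after dosing. Bidirectional curve fitting against DMSO negative control as baseline; parallel SRB total-protein staining tracks overt cytotoxicity.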
# [15] = read-out: Human Leukocyte Antigen - DR isotype (HLADR), HLA-DRA (gene 3122); assay: BSK_3C_HLADR: BioMAP Diversity Plus: 3C Assay for Human Leukocyte Antigen - DR isotype (HLADR) Biomarker Activity (AID 2283019); details: primary human endothelial cells (HUVEC); actives raise or lower the signal;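 for outcome: ELISA of cell-surface HLA-DR on HUVEC 24 h after dosing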
# Method in brief: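 Bidirectional fitting against DMSO was applied to the HLA-DR ELISA signal from human umbilical vein endothelial cells, 24 h post-dose. Cytotoxicity came from parallel SRB total-protein staining; 3C proliferation was counted by SRB at 48 h.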
# [16] = target: Nuclear receptor subfamily 1 group I member 2 (Homo sapiens) (UniProt O75469); assay: ATG_PXR_TRANS: Attagene TRANS-FACTORIAL HepG2 Assay for human Pregnane X Receptor (PXR) (AID 2283008; active = hit-call score of the fitted dose curve at least 0.9, where 1 is the maximum)
# Nuclear receptor subfamily 1 group I member 2 (Homo sapiens), sequence (O75469 whole entry, looked up, the tested form may be a part): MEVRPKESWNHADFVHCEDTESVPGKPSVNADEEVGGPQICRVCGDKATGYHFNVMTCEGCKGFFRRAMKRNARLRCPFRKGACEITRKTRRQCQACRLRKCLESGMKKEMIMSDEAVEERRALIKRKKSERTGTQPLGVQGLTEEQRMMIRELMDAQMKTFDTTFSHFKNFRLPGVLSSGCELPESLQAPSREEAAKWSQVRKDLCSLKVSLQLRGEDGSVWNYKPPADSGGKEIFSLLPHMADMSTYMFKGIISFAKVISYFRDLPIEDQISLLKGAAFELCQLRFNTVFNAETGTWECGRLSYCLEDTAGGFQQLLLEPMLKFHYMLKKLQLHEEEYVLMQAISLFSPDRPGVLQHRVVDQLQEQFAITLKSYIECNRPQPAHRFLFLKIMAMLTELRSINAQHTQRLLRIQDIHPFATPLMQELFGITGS
# Method in brief: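 HepG2 cells transiently transfected with multiple reporter units, here a PXR-GAL4 chimera driving a GAL4-UAS reporter; 24 h compound exposure. Reporter mRNA measured by RT-PCR, FAM labelling and capillary electrophoresis; gain of signal fitted against DMSO baseline.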
# [17] = target: human RAR-related Orphan Receptor gamma (RORg), RORC (gene 6097) (UniProt P51449); assay: ATG_RORg_TRANS: Attagene TRANS-FACTORIAL HepG2 Assay for human RAR-related Orphan Receptor gamma (RORg) (AID 2283011; active = hit-call score of the fitted dose curve at least 0.9, where 1 is the maximum;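 for AC50: potency for induction of reporter transcripts above DMSO so activators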)
# human RAR-related Orphan Receptor gamma (RORg), RORC (gene 6097), sequence (P51449 whole entry, looked up, the tested form may be a part): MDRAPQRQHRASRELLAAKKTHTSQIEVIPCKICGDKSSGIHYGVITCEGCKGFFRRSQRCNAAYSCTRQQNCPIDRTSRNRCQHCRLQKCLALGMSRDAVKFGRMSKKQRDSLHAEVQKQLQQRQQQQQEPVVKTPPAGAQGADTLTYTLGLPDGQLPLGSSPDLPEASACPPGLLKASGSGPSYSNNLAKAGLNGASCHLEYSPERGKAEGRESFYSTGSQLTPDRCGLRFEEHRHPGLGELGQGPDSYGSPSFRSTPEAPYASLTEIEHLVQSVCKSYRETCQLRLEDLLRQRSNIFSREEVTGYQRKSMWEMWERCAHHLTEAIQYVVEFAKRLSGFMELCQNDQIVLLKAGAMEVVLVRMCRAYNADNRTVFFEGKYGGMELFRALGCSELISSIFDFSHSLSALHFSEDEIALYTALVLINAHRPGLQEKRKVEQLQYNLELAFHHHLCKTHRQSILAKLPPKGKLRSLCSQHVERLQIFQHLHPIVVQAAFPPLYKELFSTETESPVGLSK
# Method in brief: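 Reporter transcripts from a transfected RORg-GAL4 chimera in HepG2 cells were quantified 24 h after dosing by RT-PCR, 6-FAM labelling, HpaI digestion and capillary electrophoresis; increases over DMSO baseline were fitted.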
# [18] = target: human Thyroid Receptor alpha (THRa1), THRA (gene 7067) (UniProt P10827); assay: ATG_THRa1_TRANS: Attagene TRANS-FACTORIAL HepG2 Assay for human Thyroid Receptor alpha (THRa1) (AID 2283014; active = hit-call score of the fitted dose curve at least 0.9, where 1 is the maximum)
# human Thyroid Receptor alpha (THRa1), THRA (gene 7067), sequence (P10827 whole entry, looked up, the tested form may be a part): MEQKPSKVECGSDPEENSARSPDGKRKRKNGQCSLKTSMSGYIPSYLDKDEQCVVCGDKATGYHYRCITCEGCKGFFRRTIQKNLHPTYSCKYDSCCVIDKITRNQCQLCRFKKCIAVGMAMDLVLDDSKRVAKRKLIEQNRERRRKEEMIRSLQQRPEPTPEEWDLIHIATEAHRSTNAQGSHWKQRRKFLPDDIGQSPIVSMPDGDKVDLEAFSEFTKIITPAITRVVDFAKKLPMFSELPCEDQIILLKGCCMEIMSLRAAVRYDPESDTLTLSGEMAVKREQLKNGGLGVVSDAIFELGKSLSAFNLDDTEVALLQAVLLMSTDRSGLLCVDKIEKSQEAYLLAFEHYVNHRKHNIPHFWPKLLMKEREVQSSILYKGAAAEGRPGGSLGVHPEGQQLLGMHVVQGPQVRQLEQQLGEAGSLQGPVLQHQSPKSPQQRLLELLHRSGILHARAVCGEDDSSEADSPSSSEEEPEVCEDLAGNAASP
# Method in brief: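 Transcripts from GAL4-UAS-driven reporters, measured after 24 h compound exposure by RT-PCR plus capillary electrophoresis of 6-FAM-labeled fragments, were fitted for gain of signal relative to DMSO. Cells: transiently transfected HepG2 expressing NR-Gal4 chimeras.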
# [19] = target: human Retinoic Acid Receptor beta (RARb), RARB (gene 5915) (UniProt P10826); assay: ATG_RARb_TRANS: Attagene TRANS-FACTORIAL HepG2 Assay for human Retinoic Acid Receptor beta (AID 2283004; active = hit-call score of the fitted dose curve at least 0.9, where 1 is the maximum)
# Method in brief: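 Induction of reporter mRNA from a chimeric RARb-Gal4 construct was measured by RT-PCR, FAM labelling, HpaI digestion and capillary electrophoresis. Measurements followed 24 h compound treatment of transiently transfected human HepG2 liver cells, with DMSO as baseline.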
# [20] = target: human Retinoid X Receptor beta (RXRb), RXRB (gene 6257) (UniProt P28702); assay: ATG_RXRb_TRANS: Attagene TRANS-FACTORIAL HepG2 Assay for human Retinoid X Receptor beta (RXRb) (AID 2283013; active = hit-call score of the fitted dose curve at least 0.9, where 1 is the maximum)
# Method in brief: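 HepG2 cells transiently transfected with multiplexed reporter units driven by GAL4-UAS and exogenous chimeric NR-Gal4 proteins; treated 24 h. Reporter mRNA measured by RT-PCR, 6-FAM labelling and capillary electrophoresis; gain-of-signal fitted versus DMSO baseline.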
# E-selectin (Homo sapiens), sequence (P16581 whole entry, looked up): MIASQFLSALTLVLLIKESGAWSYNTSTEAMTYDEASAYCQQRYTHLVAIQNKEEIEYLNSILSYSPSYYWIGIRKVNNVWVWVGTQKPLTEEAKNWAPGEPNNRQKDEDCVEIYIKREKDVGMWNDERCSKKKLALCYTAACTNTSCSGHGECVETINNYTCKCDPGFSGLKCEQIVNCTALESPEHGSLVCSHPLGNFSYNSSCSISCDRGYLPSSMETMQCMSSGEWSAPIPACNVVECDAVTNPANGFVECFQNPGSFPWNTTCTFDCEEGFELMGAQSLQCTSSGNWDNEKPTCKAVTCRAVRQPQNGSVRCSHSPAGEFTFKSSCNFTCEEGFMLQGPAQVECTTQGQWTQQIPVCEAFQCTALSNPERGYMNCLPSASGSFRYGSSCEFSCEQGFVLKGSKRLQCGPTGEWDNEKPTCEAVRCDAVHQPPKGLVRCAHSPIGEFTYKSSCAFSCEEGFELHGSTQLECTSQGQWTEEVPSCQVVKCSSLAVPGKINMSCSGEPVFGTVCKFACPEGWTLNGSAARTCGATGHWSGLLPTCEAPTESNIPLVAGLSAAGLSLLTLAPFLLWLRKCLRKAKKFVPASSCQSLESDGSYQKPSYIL
smiles,measurement,setting,value
C=CC(F)(F)C(F)(F)C(F)(F)C(F)(F)C(F)(F)C(F)(F)C(F)(F)C(F)(F)F,outcome,[1],inactive
same,outcome,[2],inactive
same,outcome,[3],inactive
same,outcome,[4],inactive
same,outcome,[5],inactive
same,outcome,[6],inactive
same,outcome,[7],inactive
same,outcome,[8],inactive
same,outcome,[9],inactive
same,outcome,[10],inactive
same,outcome,[11],inactive
same,outcome,[12],inactive
same,outcome,[13],inactive
same,outcome,[14],inactive
same,outcome,[15],inactive
CCCCCCCOC(=O)c1ccccc1C(=O)OCCCCCCC,outcome,[1],inactive
same,outcome,[2],inactive
same,outcome,[3],inactive
same,outcome,[4],inactive
same,outcome,[6],inactive
same,AC50,[7],10.8 µM (active)
same,AC50,[16],6.29 µM (active)
same,outcome,[8],inactive
same,outcome,[9],inactive
same,outcome,[17],inactive
same,outcome,[18],inactive
same,outcome,[11],inactive
same,outcome,[12],inactive
same,outcome,[13],inactive
same,outcome,[14],inactive
same,outcome,[15],inactive
O=C(O)C(F)(F)C(F)(F)C(F)(F)C(F)(F)C(F)(F)C(F)(F)C(F)(F)C(F)(F)C(F)(F)C(F)F,AC50,[1],29.1 µM (active)
same,outcome,[1],inactive
same,AC50,[2],19.4 µM (active)
same,outcome,[4],inactive
same,outcome,[19],inactive
same,AC50,[6],56.7 µM (active) and 47 µM (active)
same,AC50,[7],25.8 µM (active)
same,AC50,[16],64.5 µM (active)
same,outcome,[8],inactive
same,outcome,[9],inactive
same,AC50,[17],50 µM (active)
same,AC50,[20],66 µM (active)
same,outcome,[18],inactive
same,outcome,[11],inactive
same,AC50,[12],17.8 µM (active) and 14.6 µM (active)
same,AC50,[13],47.1 µM (active)
same,outcome,[13],inactive
same,AC50,[14],30 µM (active)
same,outcome,[14],inactive
same,AC50,[15],37.5 µM (active)
same,outcome,[15],inactive

# Reference: PubChem BioAssay (EPA / NIEHS)
